Results taken from the supplement of paper PMC6555819.

What follows are sequences tested on PPARg:RXRa DBDmut IVT, anti-RXR (DBD mutation: RXRa K156A/R161A, NR concentration 270 nM, RXRa partner concentration 90 nM) (assay: PBM binding z-score (relative to random genomic background probes); higher = stronger binding; sequences stand for … in GC…GCGATTGACAGCGTAGAATGAAGG).
How it was run: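 Regression normalization was applied to scanned fluorescence from custom Agilent 4×180K protein-binding microarrays. Before scanning, arrays were incubated 1 h with ligand-free nuclear receptor dimers, and binding was detected with antibodies against each partner (one per run). Binding z-scores use the random background probes as reference.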

Row | Sequence | PBM binding z-score
1 | CCTTCCGGGTCACGAGGTTATAGCACGACGAGCG | 5.56
2 | TCTGCTAAGTCAACGATGGTCAGCTAATCTGCTA | 0.507
3 | TGAATGAGGTTATAAGATCAGAGAACGTTGCAAA | 0.837
4 | CCTGCTAGGTCAATGCTCAGCTAAAGCAGCTCGC | 4.63
5 | TCATATAGGTAATACAGGTGAAAGTCGGCATCTA | 4.2
6 | CCGACTGGGGCAAAGGTTACCCTACTCAGTACGA | 4.37
7 | AATACAGGGTCATCGTAGGCCAGAATACGCACAG | 2.86
8 | TCTCGGAGGACGCGAAAGGTCAGAGCTCGACATC | 0.887
9 | TCTGCTAGGGCAACGATGGTCAGCTAATCTGCTA | 2.18
10 | CCTTACGGGTCACTCCAGGTTATAGCTTCGGAGT | 3.23
11 | TCTAGCAGGCCAGAGTGTCACTCAAGAGGTACGG | 0.735
12 | CCTTACGGGTCACTGACAGGTTACAGCATTTGGA | 3.39
13 | ATATGTAGGTTAGCTGGGGTCAGTCAGACTAGGC | 6.39
14 | CCTACTGGGCCTAAAAGGTCATTGATGCCGATAA | 0.181
15 | CCTAGTTGGTCAAGGTTACACACGCTATAGGTAC | 1.65
16 | ATCGAAAGGTCGACGAGGTGAGTTTACACCGTTT | 0.636
17 | TCGCCTAGGTCATTGGGCCAGTATAGTACGCATC | 3.09
18 | CCTTACGGGTCAAGGTTAGAGCACGGGTGGTACG | 1.69
19 | TAGCCTAGGTCAATCAGGGGCCAGTATAGAAAGC | 1.74
20 | TCCTATAGGTAAAAGGTGAAAGTCGGTGTGGTAA | 3.53

Row | Sequence | PBM binding z-score
21 | ATATGGAGGTTACATCCGGGTCATTCAGGCTATG | 2.72
22 | TATACAGGGTCAAATGCCAGAGTACGAATGTCGA | 2.62
23 | TGAATGAGGTTAAAAGATCAGGGAACGTTGCAAA | 1.14
24 | TCTATTGGTTGATTAGGGCAACCGAAACAGCGGA | 1.96
25 | CCTTACGGGTCATGGTTATAGCACGGGTGGTACG | 1.34
26 | CCTAGTTGGTCAGGAGTTCACACACCGGATATGA | 1.01
27 | AATACAGGGTCTCTAGGCCAGAGTAGGTACGAAT | 0.633
28 | ACTAGCAGGCCTAGGGTCACTCAAGATTAGTCCG | -0.156
29 | TCTATTAGTTGATTAGGGCCACCGAAACAGCGGA | 1.82
30 | ACTAGTTGGTCAGGTGAGGTCACACACAATTCGG | 1.77
31 | ATACCAAGGTGATCGTGAGGTAGTTGATACTAAC | 0.454
32 | CCTAGTTGGTCAAGGTCAAACACGCTATAGGTAC | 2.18
33 | TAGCCTAGGTCAGATCGGGCTAGTATACGCTATA | 0.118
34 | TAGCCTAGGTGATTCAGGGGCCAGTATAGAAAGC | 0.201
35 | TCATATAGGTAACTGCTAGGTGAAAGTCCGATCT | 4.55
36 | TCAGACAGGTTAAGGTAACTCAGGTACGCAGTCG | 2.56
37 | TCTCGGAGGACACGAAAGTCAGAGCTTTCCAGAG | 1.13
38 | AATCCAGGGTCACTAGGCCAGAGTAGGTACGAAT | 3.69
39 | CGAACGAGCGCATGAGTTGATAGCAAATGCCGAT | -0.785
40 | GTACAAAGGTGAATAGGTCGTTGATGAGTAGGCG | 2.92
